# Source: PubChem
# GLS inhibitor – qHTS for Inhibitors of Glutaminase (GLS) | Glutaminase kidney isoform, mitochondrial (Homo sapiens), O94925 | AID 624170, 2012 | GLS enzymatic activity, qHTS titration | Potency, µM (highest dose often 45.5 µM), without a hit: at the top dose activity change, negative = inhibition, most hits filed as inhibitors | 410,000 tested, 0.21% active; also: potency is read from the fitted curve at half-maximal effect; % is scaled to controls: 0 for no effect and ±100 for the full control effect
# Target sequence (O94925 whole entry, looked up, canonical isoform): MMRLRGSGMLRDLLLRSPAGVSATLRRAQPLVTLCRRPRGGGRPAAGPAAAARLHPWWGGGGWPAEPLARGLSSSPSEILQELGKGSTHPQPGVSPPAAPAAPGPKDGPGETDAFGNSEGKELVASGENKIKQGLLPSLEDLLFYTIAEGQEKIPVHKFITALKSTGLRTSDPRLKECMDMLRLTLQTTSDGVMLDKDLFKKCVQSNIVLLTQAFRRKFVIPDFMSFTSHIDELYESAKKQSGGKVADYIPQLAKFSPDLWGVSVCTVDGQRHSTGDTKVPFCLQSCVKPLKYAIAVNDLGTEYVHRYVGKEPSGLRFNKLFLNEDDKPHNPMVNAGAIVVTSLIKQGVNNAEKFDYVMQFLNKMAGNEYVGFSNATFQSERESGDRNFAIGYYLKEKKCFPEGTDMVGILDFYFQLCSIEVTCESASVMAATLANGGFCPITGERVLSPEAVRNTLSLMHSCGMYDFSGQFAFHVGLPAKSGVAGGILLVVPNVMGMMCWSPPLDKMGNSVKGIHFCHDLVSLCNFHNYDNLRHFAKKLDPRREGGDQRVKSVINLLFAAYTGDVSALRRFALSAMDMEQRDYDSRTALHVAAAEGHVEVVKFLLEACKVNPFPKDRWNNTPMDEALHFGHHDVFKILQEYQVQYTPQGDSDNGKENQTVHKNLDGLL
#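 Read-out is an Amplex red fluorescence increase coupled through glutamate oxidase and HRP, measured before and after 30 min room-temperature incubation. hKGA is in 45 mM KH2PO4 (pH 8.2) with 0.02% Tween-20; glutamine added as 1mM solution.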
# Pol eta inh-1 – qHTS for Inhibitors of Polymerase Eta. recombinant Pol eta, fluorescent DNA replication assay. AID 588591, 2011. Potency, µM (series often up to 114 µM), inactives show at the top dose activity change, negative = inhibition, hits mostly inhibitors. 390,000 tested, 1.2% active. DNA polymerase eta (Homo sapiens), Q9Y253; also: potency is read from the fitted curve at half-maximal effect; % is scaled to controls: 0 for no effect and ±100 for the full control effect
#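 Pol eta (10 nM) was preincubated with compounds for 15 min at room temperature, after which fluorescent replication substrate (50 nM final) was added to start the reaction. Fluorescence was read kinetically at 0 and 10 min.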
# Pol kappa inh-1 – qHTS for Inhibitors of Polymerase Kappa; DNA polymerase kappa (Homo sapiens), Q9UBT6; purified Pol kappa, fluorescent DNA synthesis assay, 10 min; AID 588579, 2011; 400,000 tested, 0.53% active; Potency, µM (highest dose often 107 µM), without a hit: at the highest dose activity, negative = inhibition, hits mostly inhibitors; also: potency is read from the fitted curve at half-maximal effect; % is scaled to controls: 0 for no effect and ±100 for the full control effect
#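 Here, compound and 10 nM enzyme are combined for 15 min at room temperature; adding 50 nM substrate (final) starts DNA synthesis, tracked by fluorescence at 0 and 10 min against buffer-only wells.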
# KAT2A inh – qHTS Assay for Inhibitors of GCN5L2; Histone acetyltransferase KAT2A (Homo sapiens), Q92830; Potency, µM (top dose mostly 58.9 µM), for the others: top-dose activity change, negative = inhibition, usual class: inhibitors; GCN5L2 HAT assay, ThioGlo1 CoA-SH fluorescence; 390,000 tested, 0.21% active; also: potency is read from the fitted curve at half-maximal effect; % is scaled to controls: 0 for no effect and ±100 for the full control effect
#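 Enzyme at 20nM final was mixed with library compounds for 15 min at room temperature. Peptide H3(1-25) at 75uM, acetyl-CoA at 70uM and ThioGlo1 at 50uM were then added. Plates were read immediately and after 20 min (Ex340nm/Em540nm).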
# POLI inh – qHTS for Inhibitors of Polymerase Iota. DNA polymerase iota (Homo sapiens), Q9UNA4. Pol iota fluorescent replication assay, 10 min. Potency, µM (highest dose often 115 µM), for the others: at the highest dose activity, negative = inhibition, actives largely listed as inhibitors. 390,000 tested, 1% active; also: potency is read from the fitted curve at half-maximal effect
#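 Pol iota at 10 nM preincubated 15 min with compounds at room temperature; reaction started with fluorescent substrate, 50 nM final. Fluorescence read kinetically at 0 and 10 min; buffer-only wells as negative control.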
# Pol beta inh – qHTS Assay for Inhibitors of DNA Polymerase Beta; Potency, µM (doses to about 114 µM), without a hit: at the highest dose activity change, negative = inhibition, most hits filed as inhibitors; Pol beta primer extension/strand displacement, fluorescence kinetic; 340,000 tested, 1.3% active; also: potency is read from the fitted curve at half-maximal effect; % is scaled to controls: 0 for no effect and ±100 for the full control effect
#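 Kinetic readout of DNA synthesis with strand displacement by Pol beta. Compound and 10 nM enzyme sit 15 min at room temperature; 50 nM substrate starts the reaction, read immediately and at 10 min.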
# GALK inh confirm – Confirmation Assay for Inhibitors of Human Galactokinase (GALK) | shares compounds with Pol eta inh-1 | purified GALK, Kinase-Glo ATP depletion luminescence | Potency, µM (top dose mostly 115 µM), for inactives: at the highest dose activity, negative = inhibition, actives largely listed as inhibitors | 150 tested, 70% active | AID 2015, 2009
# GALK redox cs – Confirmatory Assay for Inhibitors of Human Galactokinase (GALK): Phenol-HRP redox assay counterscreen. shares compounds with Pol eta inh-1. Phenol red-HRP H2O2 redox cycling, absorbance 600 nm. Potency, µM (top dose mostly 115 µM), for inactives: top-dose activity change, negative = H2O2 signal, hits mostly inhibitors. 150 tested, 40% active. AID 2035, 2009
# HEK293 viability – Secondary Assay for Inhibitors of Human Galactokinase (GALK): HEK-293 Cell Viability Assay; 170 tested, 10% active; Potency, µM (series often up to 46.1 µM), without a hit: top-dose activity change, negative = cytotoxicity, usual class: inhibitors; shares compounds with Pol eta inh-1; HEK-293 viability, ATP luminescence (CellTiter-Glo), 24/48 h; also: potency is read from the fitted curve at half-maximal effect; % is scaled to controls: 0 for no effect and ±100 for the full control effect
# Pol kappa inh-2 – qHTS for Inhibitors of Polymerase Kappa: Confirmatory Assay for Cherry-picked Compounds; shares compounds with Pol eta inh-1; purified Pol-kappa, fluorescent strand-displacement substrate; Potency, µM, most hits filed as inhibitors; 920 tested, 76% active; AID 720501, 2013; also: potency is read from the fitted curve at half-maximal effect
# Pol eta inh-2 – qHTS for Inhibitors of Polymerase Eta: Confirmatory Assay for Cherry-picked Compounds; AID 720502, 2013; 2,600 tested, 64% active; Potency, µM, usual class: inhibitors; Pol eta primer extension, TAMRA/BHQ fluorescence, 10 min; shares compounds with Pol eta inh-1; also: potency is read from the fitted curve at half-maximal effect
# * marks the source's active call; other numbers are inactive results; ? = inconclusive; nt = no result shown; [ ] = dose if it differs, or a comment. Hits are enriched below; roughly 2.4% of the tested compounds scored in any of these assays. Calls follow the shape of the dose curve; as a rule, active = well fitted curve in the direction sought with a large enough effect; inconclusive = small, poorly fitted or top-dose-only effect, or another doubt; inactive = no such curve, though single readings can be large; an effect the other way counts as inactive or inconclusive.
SMILES,GLS inhibitor,Pol eta inh-1,Pol kappa inh-1,KAT2A inh,POLI inh,Pol beta inh,Pol eta inh-2,others
NCCN(Cc1ccc(Cl)c(Cl)c1)c1ccc(Br)cn1,nt,nt,-22%,nt,5%,nt,nt,
COC(=O)c1ccc(N/N=C/c2cc([N+](=O)[O-])cc(OC)c2O)cc1,-6%,-11%,-1%,-4%,7%,?,nt,
Cc1ccc(S(=O)(=O)NN2C(=O)/C(=C\c3ccc(Cl)cc3)SC2=S)cc1,18%,40µM*,-9%,-2%,?,-17%,24*,
C#Cc1ccc([C@H]2C=C(C(=O)OCC=C)O[C@@H](OCCCCO)C2)cc1,-1%,32µM*,?,nt,56µM*,nt,67*,
COc1ccc(/C=c2\[nH]c(=O)/c(=C/c3ccc(OC)cc3)[nH]c2=O)cc1,nt,nt,11%,nt,20%,nt,nt,
CCc1ccc(OCC(=O)N/N=C\c2ccco2)c([N+](=O)[O-])c1,-1%,?,79µM*,-22%,20µM*,?,?,
Nc1nc(NCCO)nc(N2CCCCCC2)c1[N+](=O)[O-],1%,-2%,6%,0%,-7%,-20%,nt,
Cc1csc(N/N=C/c2ccc(O)c([N+](=O)[O-])c2)n1,10%,7.1µM*,22µM*,-10%[0.501 µM],13µM*,25µM*,38*,
Cc1ccccc1NS(=O)(=O)c1ccc2[nH]cc(C(=O)NC(C)c3ccccc3)c(=O)c2c1 (stereo not given),5%,25µM*,4%[60.1 µM],-18%,?,40µM*,?,
CCCCCCC(=O)O[C@@H]1CC[C@H]2[C@@H]3CCc4cc(O)ccc4[C@H]3CC[C@]12C,-4%,nt,nt,nt,nt,nt,nt,
CC(=O)c1ccc(N2CCN(C(=O)CCCCn3c(=O)[nH]c4ccccc4c3=O)CC2)cc1,-4%,0%,2%[60.1 µM],0%,-21%,11%,nt,
CC(C)C(CCNC(=O)CC(Cc1ccccc1)c1ccco1)c1ccco1 (stereo not given),1%,79µM*,?,?,?,32µM*,85*,Pol kappa inh-2=53*
CC(=O)Oc1cc(C(=O)OCC(=O)N2CCc3ccccc3C2)cc(OC(C)=O)c1OC(C)=O,6.3µM*,7.1µM*,40µM*,1%,?,nt,?,Pol kappa inh-2=17*
O=C(CCc1nc2ccccc2c(=O)[nH]1)Nc1ccc(F)c([N+](=O)[O-])c1,66%,?,-35%,-6%,49%,?,67*,
Nc1cccc[n+]1C(c1ccnc2ccccc12)[n+]1ccccc1N,nt,nt,-25%,nt,-27%,nt,nt,
Nc1ccc(-c2ncc(-c3ccccc3)o2)cc1,-10%,-17%,8%,-8%,47%,2%,nt,
CC(=O)c1cccc(NC(=O)Cn2c(=O)oc3cc(S(=O)(=O)NCc4ccccc4)ccc32)c1,5%,-10%,-2%[60.1 µM],1%,?,?,nt,
Cc1ccccc1-c1ccc2ncnc(NCc3cccnc3)c2c1,nt,nt,-10%[60.1 µM],-8%,nt,nt,nt,
O=C(Nc1cc(C(=O)Nc2ccccc2C(=O)O)cc(C(=O)Nc2ccccc2C(=O)O)c1)c1ccccc1,?,14µM*,?,?,?,6%,30*,
COc1ccc(CN(Cc2ccccc2)C(=O)c2ccno2)cc1COc1ccc(NC(C)=O)cc1,nt,nt,79µM*,nt,40µM*,nt,?,
CN(C)c1ccc(/C=C/c2ccc3ccccc3n2)cc1,14%,-8%,-2%,-8%,18%,-9%,nt,
COc1ccc(-c2nn(CCC(=O)O)cc2/C=C2\SC(N)=NC2=O)cc1,16%,5.6µM*,79µM*,1%,-18%,9%,27*,Pol kappa inh-2=21*
Cc1ccc(Nc2nc(N)nc(CSc3nncn3C)n2)cc1,4%,-9%,3%,-6%,7%,7%,nt,
Cc1cccc(N=C2NC(=O)/C(=C/C=C/c3ccco3)S2)c1,-3%,20µM*,?,-3%,18µM*,20µM*,?,
O=C(O)/C=C/c1ccc(S(=O)(=O)Nc2ccc(C(=O)NCC(=O)O)cc2)cc1,193%,18µM*,?,-7%,?,-16%,?,
CCN(CC)CCNC(=O)CCn1c(=O)c2cccn2c2cccnc21,-2%,-23%,1%,-3%,3%,22%,nt,
COc1ccc(C(=O)NCC2CCCO2)cc1 (stereo not given),14%,-2%,-24%,-7%,24%,0%,nt,
O=C(CSc1nc2ccccc2c(=O)n1Cc1ccco1)NCc1ccco1,7%,79µM*,?,-21%,32µM*,?,?,
Cc1c(Br)cnc2ccccc12,nt,nt,-13%,nt,6%,nt,nt,
